According to PubChem BioAssay (NCI):
The panel holds about 83,000 compounds, 20% with a hit somewhere; the sample as a whole holds those more often.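 Activity criterion: percent growth below 10, measured after cells in 96-well plates were exposed to a single compound concentration for 48 hours.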 Active and inactive are the calls of the source.

How the values were obtained:
Test in all cases: NCI-60 one-dose screen, 48 h (100 = growth as untreated, 0 = no growth, -100 = all killed)
Conditions in all cases: 10 µM
[1] = test system: NCI-H23 lung
[2] = test system: NCI-H226 lung
[3] = test system: NCI-H322M lung
[4] = test system: HOP-62 NSCLC
[5] = test system: NCI-H460 lung
[6] = test system: HOP-92 NSCLC
[7] = test system: NCI-H522 lung
[8] = test system: A549/ATCC NSCLC
[9] = test system: 786-0 renal
[10] = test system: COLO 205 colon
[11] = test system: DU-145 prostate
[12] = test system: K-562 leukemia
[13] = test system: MALME-3M melanoma
[14] = test system: MDA-MB-231 breast
[15] = test system: RXF 393 renal
[16] = test system: SF-268 CNS
[17] = test system: SF-295 CNS
[18] = test system: SF-539 CNS
[19] = test system: UACC-257 melanoma
[20] = test system: M14 melanoma

Measured: growth

CN1CCCN(Cc2ccc(C(=O)Nc3cccc(Nc4ccc5cc(O)ccc5n4)c3)cc2C(F)(F)F)CC1
active: [9] 8.41% | [17] -68.5%
inactive: [1] 68.8% | [2] 103% | [3] 89.1% | [4] 95.9% | [5] 27.7% | [6] 53.3% | [7] 80.3% | [8] 64.7% | [10] 63.2% | [11] 73.7% | [12] 14.8% | [13] 51% | [14] 34.9% | [15] 60.8% | [16] 62.5% | [18] 41.8% | [19] 59.8% | [20] 47.2%

COc1ccc(/C(C)=N/N=C2C(=O)N(C)c3ccc(Br)cc32)cc1S(N)(=O)=O
inactive: [1] 64.1% | [2] 43.6% | [3] 80.8% | [4] 36.2% | [5] 74.8% | [6] 28.1% | [7] 45.5% | [8] 86.1% | [9] 71.4% | [10] 102% | [11] 86.1% | [12] 93.1% | [13] 64.2% | [14] 56.7% | [15] 57.4% | [16] 33.4% | [17] 47.4% | [18] 43.3% | [19] 83.1% | [20] 87.1%

Nc1cccnc1/C=N/NC(=S)NCCNC(=O)c1ccc(-n2nc(-c3ccccc3O)nc2-c2ccccc2O)cc1
inactive: [3] 19.3% | [4] 22.1% | [5] 37.6% | [8] 15% | [10] 15.1% | [11] 27.9% | [13] 14.3% | [14] 19.8% | [16] 32.8%
active: [1] -1.31% | [2] 2.65% | [6] -2.21% | [7] 4.39% | [9] -1.51% | [12] 7.44% | [15] -10.6% | [17] -6.19% | [18] -23.2% | [19] 7.34% | [20] -39%

COc1cc2oc(-c3cccc(C(=O)Nc4ccc(Cl)cc4)c3)cc(=O)c2c(OCCNC(=O)CNC(=O)OC(C)(C)C)c1OC
active: [15] -17.7%
inactive: [1] 63.8% | [2] 59.7% | [3] 71.6% | [4] 74.7% | [5] 76% | [6] 54.7% | [7] 45.7% | [8] 53.9% | [9] 76.1% | [10] 56.8% | [11] 77.5% | [12] 46% | [13] 65% | [14] 30.1% | [16] 81.8% | [17] 50.6% | [18] 67.3% | [19] 80.8% | [20] 60.2%

O=C(Nc1nc2ccc([N+](=O)[O-])cc2s1)Nc1ccccc1I
active: [1] -6.9% | [2] -7.84% | [3] -0.431% | [4] 7.62% | [5] 6.36% | [6] -28.1% | [7] -23.7% | [8] 3.05% | [9] 0.486% | [10] -94.2% | [12] 4.53% | [13] -5.11% | [14] 0.0164% | [15] -12.7% | [17] -25.8% | [18] -0.233% | [19] -17.8% | [20] 2.29%
inactive: [11] 17.9% | [16] 22%

CN1CCN(c2ccc(C(=O)/C=C/c3ccc(C#N)cc3)cc2)CC1
inactive: [1] 76.5% | [2] 80.7% | [3] 94.2% | [4] 89.1% | [5] 97.1% | [6] 77.2% | [7] 81.5% | [8] 76.3% | [9] 73.5% | [10] 87.4% | [11] 82.1% | [13] 90.4% | [14] 65.8% | [15] 63.9% | [16] 107% | [17] 78.2% | [18] 56.3% | [19] 90.4% | [20] 79.6%
active: [12] 7.48%

COC(=O)C(Cc1ccc(O)c(O)c1)NC(=O)C(CSC/C=C(\C)CCCC(C)CCCC(C)CCCC(C)C)NC(C)=O (stereo not given)
active: [7] -85.6% | [10] 3.84% | [12] 5.33% | [17] 1.8% | [18] -34.7%
inactive: [1] 31.1% | [2] 30.3% | [3] 67.1% | [4] 26.5% | [5] 18.9% | [6] 18.5% | [8] 18.9% | [9] 51.4% | [11] 75.5% | [13] 87.4% | [14] 38.1% | [15] 48.3% | [16] 27.6% | [19] 56.4% | [20] 13.9%

Nc1nnc(-c2c[nH]c3ncccc23)c(-c2c[nH]c3ccc(Br)cc23)n1
inactive: [1] 57.1% | [2] 63.6% | [3] 60.5% | [4] 49.4% | [5] 27.2% | [6] 54.8% | [7] 47.9% | [8] 58.9% | [9] 40% | [10] 66.9% | [11] 62.4% | [12] 32.9% | [13] 46.8% | [14] 41.6% | [15] 45.4% | [16] 51.8% | [17] 41.9% | [18] 37.2% | [19] 82.1% | [20] 50.3%
